CHX counter-1 = counter-screen for Shiga toxin inhibitors: cycloheximide protein synthesis inhibition; 300,000 compounds, 12% hits; cell reporter, cycloheximide protein synthesis inhibition counterscreen; AID 2314; max response, %; in the data active = max response mostly above about 13%, no sharp cut-off; inactive = mostly below about 14%; also: read at 38.3 µM for the half of the compounds with a filed dose; 0% is about no effect
Sm TGR block = S. mansoni TGR enzyme inhibition. Q962Y6. purified TGR, DTNB reduction, TNB absorbance 405 nm. Potency, µM (titrated, usually from 114 µM), for the others: at the top dose activity change, negative = inhibition, actives largely listed as inhibitors. 360,000 compounds, 3% hits; active = well fitted inhibition curve with a large enough effect; inconclusive = small, poorly fitted or top-dose-only effect; inactive = no such curve, though single readings can be large or run the other way; also: potency is read from the fitted curve at half-maximal effect; % is scaled to controls: 0 for no effect and ±100 for the full control effect; nearly all actives have a fitted effect of over 60% in size
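First, TGR (20 nM dispensed) and NADPH were mixed with compound. Second, a 15 min room-temperature incubation followed. Third, further NADPH and then DTNB were added to start the reaction. Finally, TNB absorbance was monitored kinetically.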
Shiga toxin inh = blocks Shiga toxin action in Vero cells; 290,000 compounds, 9.2% hits; Vero cells, Shiga toxin protein synthesis inhibition reporter; inhibition, % at 38.7 µM; AID 2315; in the data active = inhibition mostly above about 28%, no sharp cut-off; inactive = mostly below about 43%; also: 0% is about no effect
FMDV inh = foot and mouth disease virus antiviral activity; FMDV antiviral cell-based qHTS; Potency, µM (titrated, usually from 57.9 µM), without a hit: at the top dose activity change, negative = inhibition, most hits filed as inhibitors; 410,000 compounds, 1.2% hits; calls by dose curve; tested in HEK293T cells; also: read-out not given here; potency is read from the fitted curve at half-maximal effect; % is scaled to controls: 0 for no effect and ±100 for the full control effect; nearly all actives have a fitted effect of over 45% in size
CHX counter-2 = affects protein synthesis reporter in cycloheximide counter-screen; Potency, µM (series often up to 38.3 µM), for the others: top-dose activity (activation), hits mostly activators; shares compounds with Shiga toxin inh; 510 compounds, 3% hits; Cycloheximide counterscreen, protein synthesis reporter, Shiga toxin assay; calls by dose curve; also: potency is read from the fitted curve at half-maximal effect; 0% is about no effect
Starred values were filed as active, the others as inactive; ? = inconclusive; . = not tested or not shown; + = active, no number. Hits are enriched below; roughly 12% of the tested compounds scored in any of these assays.

SMILES	CHX counter-1	Sm TGR block	Shiga toxin inh	FMDV inh	CHX counter-2
Cc1ccc(C)c(NC(=O)CN(Cc2ccccc2)S(=O)(=O)c2ccc3nc(C)sc3c2)c1	.	-1%	.	-17%	.
CCCCN(C)CCCNC(=O)Cn1nc(CC)n2c(cc3sc(C)cc32)c1=O	.	7%	.	-8%	.
OC(COCc1ccco1)CN1CCN(C(c2ccccc2)c2ccccc2)CC1 (centres undefined)	-4	-6%	-3	-28%	.
COc1ccccc1-n1c(O)c(C=NCc2ccc3c(c2)OCO3)c(=O)[nH]c1=O	-2	?	-13	-3%	.
Cc1csc(C(C)N(C)C(=O)CCc2nnc(CCc3ccccc3)o2)n1 (centres undefined)	9	4%	8	17%	.
CC1CCc2sc(C(=O)NN)cc2C1 (centres undefined)	11	5%	36*	1%	-3%
Cc1cnc(SCc2ccccn2)nc1C1CCCN(C(=O)c2coc3c2C(=O)CCC3)C1 (centres undefined)	.	.	.	-7%	.
CCOCCc1nn2c(=O)cc(COC(=O)c3ccccc3NC(=O)c3ccc(C)cc3)nc2s1	.	-1%	.	26%	.
CCSc1nnc(-c2ccc(S(=O)(=O)N3CCCC3)cc2)n1C	9	-10%	67*	.	-1%
CCOC(=O)c1ccc(CN(Cc2ccccc2C)S(=O)(=O)c2ccc(F)c(C)c2)cc1	.	12%	.	-8%	.
CC(=O)Nc1ccc(N2N=C(C)C(N=Nc3ccccc3)C2=O)cc1 (centres undefined)	-2	-9%	53*	16%	?
O=C(NCCCN1CCN(c2cccc(Cl)c2)CC1)c1ccc2nc(Cc3ccccc3)oc2c1	.	6%	.	?	.
O=C(/C=C/c1ccccc1)NCCc1ccc2c(c1)OCCO2	8	0%	36*	12%	-1%
Cc1cccc(CNC(=O)c2c3n(c(C)cc2=O)-c2ccccc2SC(c2ccsc2)C3)n1 (centres undefined)	.	.	.	-15%	.
CC(C)CC1=C/C(=C/c2ccc(-c3ccccc3)o2)C(=O)O1	9	13µM*	40*	12%	0%
O=C(O)C1CCCCC1C(=O)Nc1ccc(-c2ccccc2)cc1 (centres undefined)	12	.	53*	4%	-1%
CCOC(=O)c1ccc(N2C(=O)c3[nH]nc(-c4ccc(OC)cc4)c3C2c2ccc(C)cc2)cc1 (centres undefined)	.	5%	.	-15%	.
COc1ccc(NC(=O)c2c(Cl)n(C)c3ccccc23)cc1	11	11%	40*	-6%	13µM*
Cc1ccccc1NC(=O)c1ccc(CNS(=O)(=O)c2ccc3c(c2)C(C)(C)C(=O)N3C)cc1	.	8%	.	8%	.
COc1ccc(-c2cc(-c3ccccc3O)[nH]n2)cc1OC	15	-1%	81*	29%	2.5µM*
O=C(Nc1cccnc1)c1ccccc1Cl	-3	-6%	.	11%	.
COc1ccc(CNC(=O)C(OC(=O)c2ccco2)c2ccccc2F)cc1 (centres undefined)	-1	-1%	40*	12%	5%
COc1ccc2nc(N(Cc3cccnc3)C(=O)CCc3ccccc3)sc2c1	.	12%	.	22%	.
CCN(CC)S(=O)(=O)c1cccc(NC(=O)COC(=O)C2CC3C=CC2C3)c1 (centres undefined)	2	3%	15	0%	.
CCCn1c2ccccc2c2cnn(CC(=O)Nc3ccc(C)cc3Br)c(=O)c21	.	2%	.	0%	.
SMILES	CHX counter-1	Sm TGR block	Shiga toxin inh	FMDV inh	CHX counter-2
O=C(CNC(=O)c1ccc(Br)o1)NCc1ccc(Cl)cc1Cl	-4	-12%	-15	56%	.
O=C(CC1CC2CCC1C2)NCCc1ccc(Cl)cc1 (centres undefined)	16	-5%	49*	15%	2%
c1ccc(OCCCn2ccnc2)cc1	4	9%	42*	-15%	0%
Cc1c(C(=O)Nc2nc3ccccc3[nH]2)oc2ccc(Br)cc12	12	-1%	14*	38%	10µM*
Cc1ccc(NC(=O)c2c(C(F)(F)F)nn(C)c2Cl)cc1C	-2	0%	29*	3%	-2%
O=C(/C=C\c1ccco1)Nc1nc(-c2ccc3ccccc3c2)cs1	21	1%	58*	?	3%
Cc1ccc(C)c(NC(=O)CSc2c(C)cnc3c2c(=O)n(C)c(=O)n3C)c1	.	1%	.	-11%	.
CCCNC(=O)c1ccc2snnc2c1	5	-3%	29*	-5%	-2%
COc1ccc(OCc2cccc(C(=O)O)c2)cc1	9	2%	52*	1µM*	0.032µM*
O=C(Nc1cccc(Cl)c1)c1ccc2c(c1)CCN2S(=O)(=O)c1ccccc1	.	3%	.	-11%	.
Cc1ccc(C(CC(=O)NCc2ccco2)c2ccc(OC(C)C)cc2)cc1 (centres undefined)	15	?	42*	-17%	5%
COc1ccc(-c2cn3c(C)c(C(=O)NC(C)C)sc3n2)cc1	8	-11%	53*	19%	3%
CCN(CC)CCn1c(NS(=O)(=O)c2ccc(Cl)cc2)nc2ccccc21	-3	-28%	-1	17%	.
O=C(c1cc2c(s1)-c1ccccc1OC2)N1CCN(c2ccccc2)CC1	5	5%	62*	0%	-2%
COc1ccc(-c2[nH]c(-c3ccc(C)cc3)nc2SCC(=O)NCC2CCCO2)cc1 (centres undefined)	.	-11%	.	6%	.
Oc1ccc(Nc2nc(-c3cccs3)cs2)cc1	-3	1%	20	30%	.
CS(=O)(=O)N(CC(=O)Nc1ccccc1Sc1ccccc1)C1CCCCC1	5	4%	44*	?	-1%
O=C(O)c1ccccc1C(=O)Nc1ccc(-n2nccc2C(F)(F)F)cc1	9	7%	31*	9%	-4%
Cc1cc(N/C=C\c2nnnn2-c2ccccc2)no1	7	0%	30*	74%	?
Cc1ccc(-c2nnc(SCC(=O)NC3CCCC3)n2C)cc1	-2	1%	69*	-1%	-1%
O=C(CSCc1ccc(Cl)cc1)N1CCOCC1	10	-13%	66*	0%	7%
N=c1c(S(=O)(=O)c2ccc(Cl)cc2)cc2c(=O)n3ccccc3nc2n1C1CCCCC1	14	3%	+	-2%	-1%
Cc1ccc(OCC(=O)NNC(=O)CCC(=O)Nc2ccc(C)cc2C)cc1	-2	0%	35*	-17%	-1%
Cc1ccc(N/C(C(Cl)=C(Cl)Cl)=C(/Cl)[N+](=O)[O-])c(C)c1	9	7.9µM*	23*	-3%	-2%
CSc1ccc(/C=C/C(=O)N2CCN(c3ccccn3)CC2)cc1	12	3%	32*	4%	-2%
SMILES	CHX counter-1	Sm TGR block	Shiga toxin inh	FMDV inh	CHX counter-2
COC(=O)c1ccc(CSc2c(C(C)C)cnc3c2c(=O)n(C)c(=O)n3C)cc1	.	0%	.	?	.
Cc1ccc(O)c(NC(=O)C2CCCCC2)c1	8	8%	34*	-8%	1%
COc1ccccc1C(=O)CSc1nccn1C	17	6%	22*	30%	5%
COc1ccc(NC(=O)c2cc(C)on2)cc1OC	-1	-1%	28*	0%	9%
COc1cccc(CNC(=O)Cc2c(C)c3c(cc(C)c4c(C)coc43)oc2=O)c1	.	-1%	.	-3%	.
O=S(=O)(c1ccc2ccccc2c1)n1nc(-c2ccco2)nc1NCc1ccc(F)cc1	.	?	.	53%	.
Cc1c(NC(=O)Nc2ccc(Cl)c(C(F)(F)F)c2)c(=O)n(-c2ccccc2)n1C	.	6%	.	0%	.

Bioassay records from PubChem BioAssay.
